An excerpt weighted towards active compounds, which were near 19% of everything screened.
TDP1 cell CPT – growth inhibition of DT40 Tdp1-/-;hTDP1 cells with camptothecin (screen for TDP1 inhibitors) | 420,000 tested, 12% active | chicken DT40 Tdp1-/-;hTDP1 cells + 20 nM CPT, ATP luminescence, 48 h | Potency, µM (highest dose often 46.2 µM), without a hit: top-dose activity change, negative = growth inhibition, most hits filed as inhibitors; further: potency means the concentration at half of the fitted maximal effect; on the % scale 0 is the no-effect control and ±100 the full control effect; nearly all actives have a fitted effect of over 55% in size
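Chicken DT40 Tdp1-/- cells stably complemented with human TDP1 were seeded at 400 cells/well in medium containing 20 nM camptothecin, exposed to pin-transferred compounds, and grown at 37 °C for at least 48 hr. Viability was read as ATP luminescence.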
SW480 rerep – inducers of DNA re-replication in SW480 colon cancer cells. SW480 DNA re-replication, Hoechst DNA content imaging, 48 h. Potency, µM (titrated, usually from 46.1 µM), for inactives: top-dose re-replication activation, usual class: activators. 340,000 tested, 1.8% active. AID 624297; further: potency means the concentration at half of the fitted maximal effect; % of control where 0% means no effect; nearly all actives have a fitted effect of over 55% in size
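Readout is total intensity of Hoechst-stained nuclei, excited at 405 nm and collected at 500-530 nm. Compound treatment lasted 48 hr at 37 C in 5% CO2 before staining.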
MCF10A rerep – inducers of DNA re-replication in MCF 10A breast cells; MCF 10A DNA re-replication, Hoechst nuclear intensity, 48 h; Potency, µM (top dose mostly 46.1 µM), without a hit: at the top dose activity, positive = re-replication, hits mostly activators; 350,000 tested, 2.9% active; AID 624296; further: potency means the concentration at half of the fitted maximal effect; % of control where 0% means no effect; nearly all actives have a fitted effect of over 50% in size
DT40 TDP1 no CPT – qHTS for Inhibitors of human tyrosyl-DNA phosphodiesterase 1 (TDP1): qHTS in cells in absence of CPT | DT40 Tdp1-/- hTDP1 cells, no CPT, ATP luminescence, 48 h | Potency, µM (series often up to 46.2 µM), without a hit: at the top dose activity change, negative = growth inhibition, usual class: inhibitors | 420,000 tested, 15% active | AID 686978, 2013; further: potency means the concentration at half of the fitted maximal effect; on the % scale 0 is the no-effect control and ±100 the full control effect; nearly all actives have a fitted effect of over 55% in size
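Growth kinetics read by CellTiter-Glo luminescence after ≥48 hr at 37 °C. Cells: DT40 Tdp1-/- stably carrying human TDP1, 400 per well, compound exposure in the absence of CPT (DMSO vehicle).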
BCR signal inh – blocks chronic active B-cell receptor signaling; ABC-DLBCL IkBa-CBG/CBR reporter, luminescence ratio, 4 h; Potency, µM (doses to about 46.1 µM), for inactives: at the top dose activity change, negative = inhibition, actives largely listed as inhibitors; 340,000 tested, 0.05% active; AID 493014; active means well fitted inhibition curve with a large enough effect in the signal ratio, with a control signal flat, not every such curve was filed as active; inconclusive means small, poorly fitted or top-dose-only effect, or effect the other way, or a change in a side signal; the % refers to the signal ratio;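 further: potency means the concentration at half of the fitted maximal effect; plate controls were basal doxycycline-induced cells for no effect and cells given 10 µM MG132 for full effect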
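Concentration-response series (up to 46 uM) were applied to TMD8 dual-reporter cells for 4 h at 37C with doxycycline. Green/red ratio, after filter-overlap correction, defined %Activity; red signal alone was normalised to basal cells and zero luminescence.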
IL-1B inflam inh – inhibitors of inflammasome signaling (IL-1 beta secretion); THP-1 LPS/ATP IL-1B secretion, AlphaLISA, 16 h; hits give low values; activity change, % at 57.5 µM; 360,000 tested, 4.7% active; AID 743279; in the data active means activity change below about -50%; inconclusive means mostly about -30% to -49%; further: on the % scale 0 is the no-effect control and ±100 the full control effect
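THP-1 cells pretreated 1 hr with compounds (up to 57.5 uM final), then stimulated with LPS (250 ng/mL final) plus ATP (1.25 mM final); secreted IL-1B measured by AlphaLISA after 16 hr, decreased signal indicating inhibition.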
Active calls of the source: *; i = inactive; ? = inconclusive; · = no result given. Unless noted, the call rests on the fitted dose curve; in most records, active means well fitted curve in the direction sought with a large enough effect; inconclusive means small, poorly fitted or top-dose-only effect, or another doubt; inactive means no such curve, though single readings can be large; an effect the other way counts as inactive or inconclusive.

SMILES | TDP1 cell CPT | SW480 rerep | MCF10A rerep | DT40 TDP1 no CPT | BCR signal inh | IL-1B inflam inh
CC1=C(C(=O)OC2CCC(C)CC2)C(c2ccc(O)c([N+](=O)[O-])c2)NC(=O)N1 (centres undefined) | -26% | 12% | -2% | -14% | -14% | 2
Clc1ccccc1-c1cc2nc(NCCCn3ccnc3)ccn2n1 | -3% | · | · | -1% | · | -21
COc1cccc(-c2cnc3c(NC(C)=O)cc(-c4ccc(S(C)(=O)=O)cc4)cn23)c1 | ? | · | · | 23µM* | · | ?
O=C1c2ccccc2C(=O)N1CCOc1cccc(Br)c1 | 0% | -9% | 0% | -5% | 2% | 0
CCN(c1ccc(OC)cc1)S(=O)(=O)N1CCCC(C(=O)NCc2ccc(OC(C)C)cc2)C1 (centres undefined) | 21µM* | · | · | 15µM* | · | 16
COc1ccc(C)cc1NC(=O)Cn1c(=O)oc2cc(S(=O)(=O)NCc3ccccc3)ccc21 | 16µM* | · | · | 15µM* | 0% | ·
CN(CC(=O)Nc1ccc(F)cc1)C(=O)c1cccc(S(=O)(=O)N2CCN(c3ccccc3)CC2)c1 | 16µM* | 24% | ? | 21µM* | ? | i
O=C(CCl)Nc1c(C(=O)Nc2ccc3c(c2)OCCO3)oc2ccccc12 | 5.2µM* | ? | 7.3µM* | 10µM* | ? | -99*
Cc1cc(OC(C)C(=O)NCc2ccccn2)c2c(C)c(C)c(=O)oc2c1 (centres undefined) | 3% | -16% | ? | 1% | -2% | 55
CC(C)CNC(=O)c1cc(-c2ccco2)on1 | 16µM* | 4% | -2% | 18µM* | ? | -20
COc1ccccc1CNC(=O)c1ccc(N2Cc3cccc(OC)c3Oc3ncccc32)s1 | 15µM* | · | · | 12µM* | · | ·
Cc1cccc(C)c1OC(=O)CN1C(=O)c2ccccc2C1=O | -5% | -5% | -1% | -2% | -2% | 11
O=C(Nc1cccc(Cl)c1Cl)c1snnc1-c1ccccc1 | -21% | -3% | 8% | ? | 14% | 4
C=CCn1c(COc2ccccc2)nnc1SC(C)C(=O)N/N=C/c1cc(Cl)ccc1O (centres undefined) | ? | ? | ? | 21µM* | 0% | 105
Cc1cc(C)c2c(NC(=O)c3ccccc3Cl)c(C(=O)Nc3ccc(C)c(C)c3)sc2n1 | 8.2µM* | · | · | 16µM* | · | ·
CCCCC(=O)Nc1ccc(C(=O)N2CCCC(C(=O)OCC)C2)cc1 (centres undefined) | -3% | 0% | -2% | -16% | 7% | -3
Cc1cc(C)n(-c2nc3ccccc3nc2N2CCN(S(=O)(=O)c3ccc(F)c(C)c3)CC2)n1 | 23µM* | 2% | -4% | ? | 11% | 1
CCc1nc2ccc(C(=O)NCc3ccc4c(c3)OCO4)cn2c1N(C)Cc1cccs1 | ? | · | · | 16µM* | · | ?
C=CCNCc1cccn1-c1sc2c(c1C#N)CCCC2 | 21µM* | -6% | 0% | 21µM* | -5% | -20
CCCCNC(=O)c1cn(CC)c2cc(N3CCN(C)CC3)c(F)cc2c1=O | -6% | -10% | -1% | -28% | ? | 9
Clc1ccc(COn2nnc3ccccc32)c(Cl)c1 | ? | 5% | 23µM* | ? | · | 11
C/C(CCc1ccc2c(c1)OCO2)=N\NC(=O)c1ccccc1Br | 18% | -2% | ? | -14% | ? | -2
Cc1ccc(S(=O)(=O)N/N=C2/CC(c3ccccc3)Oc3ccccc32)cc1[N+](=O)[O-] (centres undefined) | -7% | 17% | ? | -12% | ? | 51
CCCCN(CC)C(=O)CSc1nc2n[nH]c(C)c2c(=N)n1-c1cccc(OC)c1 | 23µM* | · | · | 9.2µM* | ? | ·
C[C@H](CO)N1C[C@H](C)[C@@H](CN(C)Cc2ccccc2C(=O)O)OCc2cnnn2CCCC1=O | -13% | · | · | -1% | · | 5
SMILES | TDP1 cell CPT | SW480 rerep | MCF10A rerep | DT40 TDP1 no CPT | BCR signal inh | IL-1B inflam inh
COCCN(C(=S)Nc1ccc(C(C)C)cc1)C(C)c1cccs1 (centres undefined) | ? | -6% | ? | ? | -4% | -20
Cc1cc(C(=O)NC2CCCc3c2cnn3-c2ccc(C(C)(C)C)cc2)n[nH]1 (centres undefined) | 21µM* | 3% | 21% | 12µM* | -14% | 75
CC1=N/C(=C/c2ccc([N+](=O)[O-])cc2)C(=O)N1c1ccc(Cl)cc1Cl | ? | 14% | 1% | 26µM* | -15% | 1
CC1(C(=O)NS(=O)(=O)c2cccc(C#N)c2)CCN1C(=O)c1ccco1 (centres undefined) | 17% | · | · | 1% | · | 13
Cc1cccc(NC(=O)CN(C)C(=O)c2ccc(N3CCCCCC3)c([N+](=O)[O-])c2)c1C | 23µM* | 0% | 10% | 18µM* | -3% | -26
CN(CC(=O)Nc1ccc(Cl)cc1)C(=O)c1ccc(-n2cncn2)c([N+](=O)[O-])c1 | -14% | ? | 1% | ? | 3% | -5
O=S(=O)(NCCc1nnc2ccc(SCc3cccc(Cl)c3)nn12)c1ccccc1 | 15µM* | · | · | 18µM* | · | ·
O=C(Oc1cccccc1=O)c1ccccc1 | 18µM* | 18µM* | ? | 21µM* | ? | -3
COc1ccccc1C(=O)OCCNC(=O)Cn1cnc2c1c(=O)n(C)c(=O)n2C | 0% | -20% | -18% | -10% | 1% | 23
O=C(CN1CCN(S(=O)(=O)N2CCOCC2)CC1)Nc1ccc(Cl)c(Cl)c1 | ? | 0% | 7% | 16µM* | -8% | -10
CC(C)CC1(C(=O)NCc2cc(F)cc(C(F)(F)F)c2)C=CCN1C(=O)c1ccccc1 (centres undefined) | ? | 8% | 1.5µM* | 29µM* | ? | 45
Cc1cc2c3c(c1)C1(C(=O)N3C(C)(C)CC2C)C(C#N)=C(N)OC2=C1C(=O)CC(C)(C)C2 (centres undefined) | -24% | -2% | 1% | ? | -7% | -16
NC(=O)c1ccsc1NC(=O)CS(=O)(=O)c1ccc(F)cc1 | ? | -6% | 1% | ? | 0% | -7
COC(=O)C[C@H]1CC[C@@H](NC(=O)Nc2c(C)noc2C)[C@@H](CO)O1 | 11% | · | · | 2% | · | -10
COc1ccc(/C=C/C(=O)OCC(=O)Nc2cc(C(F)(F)F)ccc2Cl)cc1 | ? | -2% | 2% | 12µM* | -2% | -3
CC(=O)Nc1c(Br)cc2c(c1Br)C(=O)c1ccccc1-2 | -1% | 1% | 10% | -4% | · | 2
CCOC(=O)[C@]12CCC=C1N(CCC1=CCCCC1)C(=O)[C@H](CC(=O)NCCCCc1ccccc1)C2 | ? | · | · | 21µM* | · | 16
